Results reported in PubChem BioAssay (NCI).
Compounds without any hit were thinned out: in the full panel of roughly 83,000, 20% have a hit.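 Compound tested at a single concentration for 48 hours in 96-well plates; a percent growth value below 10 was scored as active.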 Values without a mark were called inactive. Active and inactive are the calls of the source.

Legend:
Test in all cases: NCI-60 one-dose screen, 48 h (100 = growth as untreated, 0 = no growth, -100 = all killed)
Details in all cases: 10 µM
786-0 renal = test system: 786-0 renal
MALME-3M melanoma = test system: MALME-3M melanoma
MDA-MB-231 breast = test system: MDA-MB-231 breast
SF-268 CNS = test system: SF-268 CNS
SF-295 CNS = test system: SF-295 CNS
UACC-257 melanoma = test system: UACC-257 melanoma
UACC-62 melanoma = test system: UACC-62 melanoma
SK-MEL-28 melanoma = test system: SK-MEL-28 melanoma
SK-MEL-2 melanoma = test system: SK-MEL-2 melanoma
EKVX NSCLC = test system: EKVX NSCLC
SN12C renal = test system: SN12C renal
UO-31 renal = test system: UO-31 renal
TK-10 renal = test system: TK-10 renal
CAKI-1 renal = test system: CAKI-1 renal
A498 renal = test system: A498 renal
OVCAR-8 ovarian = test system: OVCAR-8 ovarian
OVCAR-5 ovarian = test system: OVCAR-5 ovarian
IGROV1 ovarian = test system: IGROV1 ovarian
OVCAR-3 ovarian = test system: OVCAR-3 ovarian
HS 578T breast = test system: HS 578T breast

| SMILES | growth (786-0 renal) | growth (MALME-3M melanoma) | growth (MDA-MB-231 breast) | growth (SF-268 CNS) | growth (SF-295 CNS) | growth (UACC-257 melanoma) | growth (UACC-62 melanoma) | growth (SK-MEL-28 melanoma) | growth (SK-MEL-2 melanoma) | growth (EKVX NSCLC) | growth (SN12C renal) | growth (UO-31 renal) | growth (TK-10 renal) | growth (CAKI-1 renal) | growth (A498 renal) | growth (OVCAR-8 ovarian) | growth (OVCAR-5 ovarian) | growth (IGROV1 ovarian) | growth (OVCAR-3 ovarian) | growth (HS 578T breast) |
| --- | --- | --- | --- | --- | --- | --- | --- | --- | --- | --- | --- | --- | --- | --- | --- | --- | --- | --- | --- | --- |
| Cn1cc(/C=C(/SS/C(=C/c2cn(C)c3cccc(C(=O)O)c23)C(=O)O)C(=O)O)c2c(C(=O)O)cccc21 | 104% | 97.9% | 102% | 101% | 105% | 104% | 92.3% | 98.3% | 106% | 98.2% | 99% | 88.1% | 93% | 87.9% | 109% | 103% | 105% | 113% | 109% | 108% |
| CCOc1ccc(/C=N/NC(=O)Cn2nc(Cc3ccc(OC)cc3)c3onc(C)c3c2=O)cc1 | -40.3% (active) | -14.5% (active) | 20.7% | 19% | 20.4% | 62.1% | 29.2% | 11.5% | 55.9% | 33.8% | -6.22% (active) | 2.46% (active) | 50.2% | 5.68% (active) | 48.2% | 16.9% | 44.9% | 25.7% | 13.7% | 1.74% (active) |
| O=C1NC2C=CC=CC2/C1=C1/SC(=S)N(C2CC(=O)N(c3ccc(Br)cc3)C2=O)C1=O (stereo not given) | 97.5% | 97.6% | 101% | 95.7% | 109% | 95.9% | 87.6% | 101% | 107% | 92.6% | 96% | 68.3% | 124% | 77.1% | 129% | 97.6% | 104% | 100% | 92.2% | 98.9% |
| O=C(c1ccc(Cl)cc1)C(c1c[nH]c2ccccc12)c1c[nH]c2ccccc12 | -87.6% (active) | -91.5% (active) | 3.98% (active) | 9.45% (active) | 14.5% | -39.8% (active) | -53.4% (active) | -92.5% (active) | -66.5% (active) | -69% (active) | -59.7% (active) | -94.6% (active) | -62.2% (active) | -90.3% (active) | 58.9% | -92.8% (active) | -60.7% (active) | -19.4% (active) | -84% (active) | 27.2% |
| Cn1cc(-c2cc3nc(-c4c[nH]c5ccccc45)cc(N)n3n2)c2cc(Cl)ccc21 | -85.7% (active) | -90.8% (active) | -69.4% (active) | -44.6% (active) | -90.9% (active) | -90.4% (active) | -85.8% (active) | -99.4% (active) | -95.8% (active) | -90% (active) | -85.7% (active) | -97.7% (active) | -91.8% (active) | -98.7% (active) | -82.9% (active) | -86.1% (active) | -86.4% (active) | -64.5% (active) | -80% (active) | -22.2% (active) |
| O=C(Nc1ccc(Oc2ncnc3scc(Nc4n[nH]c(=S)s4)c23)cc1)C1(C(=O)Nc2cccc(C(F)(F)F)c2)CC1 | 107% | 95.8% | 92.7% | 102% | 108% | 110% | 86.5% | 108% | 113% | 97.1% | 108% | 69.4% | 143% | 81.6% | 122% | 103% | 87.9% | 70% | 104% | 100% |
| COc1ccc(C2c3sc4ccc(C)cc4c3Oc3nc(N)nc(N)c32)cc1 (stereo not given) | 102% | 85.3% | 89.3% | 88.6% | 102% | 94.9% | 63.4% | 93.2% | 96% | 76.4% | 91.4% | 60.5% | 125% | 63.3% | 113% | 87% | 96.2% | 79.1% | 96.8% | 78.8% |
